Results reported in PubChem BioAssay (NCI).
This is part of a sample that, as a whole, favours compounds with a hit. Of some 83,000 tested, about 20% had one in any assay.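 A percent growth of 40 corresponds to 60% growth inhibition; 0 means no net growth; -100 means all cells died. Active threshold: below 10.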 The source made the active and inactive calls.

How the values were obtained:
Test in all cases: NCI-60 one-dose screen, 48 h (100 = growth as untreated, 0 = no growth, -100 = all killed)
Settings in all cases: 10 µM unless noted
[1] = test system: DU-145 prostate
[2] = test system: K-562 leukemia
[3] = test system: MALME-3M melanoma
[4] = test system: MDA-MB-231 breast
[5] = test system: RXF 393 renal
[6] = test system: SF-268 CNS
[7] = test system: SF-295 CNS
[8] = test system: SF-539 CNS
[9] = test system: UACC-257 melanoma
[10] = test system: M14 melanoma
[11] = test system: HCT-15 colon
[12] = test system: HT29 colon
[13] = test system: SNB-75 CNS
[14] = test system: SNB-19 CNS
[15] = test system: U251 CNS
[16] = test system: PC-3 prostate
[17] = test system: SK-MEL-5 melanoma
[18] = test system: UACC-62 melanoma
[19] = test system: SK-MEL-28 melanoma
[20] = test system: LOX IMVI melanoma

Measured: growth

Cc1cc2[nH]c(=O)c3c4ncccc4cn3c2cc1C
inactive: [1] 35.6% | [3] 70.1% | [4] 28.8% | [5] 18.1% | [6] 41.7% | [8] 26.7% | [9] 108% | [10] 67.3% | [13] 99.4% | [14] 50.2% | [15] 24.1% | [16] 57.1% | [17] 70% | [19] 95.1%
active: [2] 3.34% | [7] -14.7% | [11] 5.25% | [12] -23.7% | [18] -8.94%

C=C1CC[C@H](C(C)C)[C@@H]2[C@H]1[C@H]1CC(=C)[C@@H](O)CC[C@@](C)(O)[C@@H]2O1
inactive: [1] 102% | [2] 97.8% | [3] 98% | [4] 105% | [5] 108% | [6] 94.7% | [7] 98.4% | [8] 98.1% | [9] 86.2% | [10] 98.6% | [11] 107% | [12] 101% | [13] 88.1% | [14] 91.5% | [16] 89.9% | [17] 100% | [18] 92.8% | [20] 93.8% | [19] 105%

S=C(c1cccs1)N1CCN(c2cccc(Cl)c2)CC1
inactive: [1] 98.3% | [2] 93.5% | [3] 80.9% | [4] 92.5% | [5] 100% | [6] 104% | [7] 111% | [8] 99.8% | [9] 105% | [10] 99.4% | [11] 88.7% | [12] 89.8% | [13] 100% | [14] 102% | [16] 89.5% | [17] 92.1% | [18] 88.1% | [20] 109% | [19] 104%

C=CCNc1ccc2c3c(cccc13)C(=O)N(N1C(=O)c3cccc4cccc(c34)C1=O)C2=O
inactive: [1] 109% | [2] 103% | [3] 110% | [4] 108% | [5] 104% | [6] 98.1% | [7] 102% | [8] 99.8% | [9] 98.5% | [10] 102% | [11] 102% | [12] 103% | [13] 90.4% | [14] 99.3% | [16] 106% | [17] 102% | [18] 95.7% | [20] 90.8% | [19] 108%

O=C1c2cccc3cccc(c23)C(=O)N1N1C(=O)c2cccc3c(NC4CCCCC4)ccc(c23)C1=O
inactive: [1] 106% | [2] 87.1% | [3] 90.8% | [4] 75.6% | [5] 92.9% | [6] 93.6% | [7] 95.3% | [8] 94.2% | [9] 100% | [10] 96.2% | [11] 96.6% | [12] 95.9% | [13] 87.5% | [14] 89.1% | [16] 83.6% | [17] 96.7% | [18] 83.5% | [20] 92.1% | [19] 100%

NCCCNc1nc2ccc(Cl)cc2c2c(=O)c3cc(F)ccc3sc12
active: [2] -38.7% | [4] 3.44% | [12] -12.1% | [20] -62.3%
inactive: [1] 24.4% | [3] 103% | [5] 62.3% | [6] 53.2% | [7] 103% | [8] 70.7% | [9] 98.3% | [10] 55% | [11] 47.9% | [13] 54.2% | [14] 77.1% | [16] 58.2% | [17] 94.3% | [18] 97.4% | [19] 103%

Cc1ccc(-c2nn(C)c(=O)c3noc(-c4ccc(C)cc4)c23)cc1
inactive: [1] 35.3% | [2] 17% | [3] 73.9% | [4] 58.3% | [5] 13.6% | [6] 55.1% | [7] 41.2% | [9] 62.8% | [10] 21.6% | [11] 32.3% | [14] 32.9% | [16] 26.1% | [17] 21.5% | [18] 38.5% | [20] 44.3% | [19] 70.5%
active: [8] -4.12% | [12] 9.47% | [13] -21.4%

Cc1nc(/N=C(\N)NC(=O)Nc2ccccc2Cl)sc1C
inactive: [1] 13.2% | [2] 13.1% | [3] 53.1% | [4] 50.5% | [6] 60.6% | [7] 12.6% | [9] 69.5% | [10] 24% | [11] 30.1% | [12] 18% | [14] 44.2% | [16] 33.1% | [17] 32.6% | [18] 45.7% | [20] 43.3% | [19] 63.2%
active: [5] 4.01% | [8] 0.177% | [13] -29.2%
